Bioassay records deposited in PubChem BioAssay by National Center for Advancing Translational Sciences (NCATS).
G9a inh: inhibitors of human histone lysine methyltransferase G9a | 350,000 compounds, 8.8% hits | Q96KQ7 | AID 504332 | G9a H3K9 monomethylation, AlphaScreen, 2 h | Potency, µM (titrated, usually from 102 µM), without a hit: top-dose activity, negative = inhibition, most hits filed as inhibitors; note: % is set by controls: 0 for no effect and ±100 for the full control effect; nearly all actives have a fitted effect of over 75% in size
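Methyltransferase reactions run at room temperature for 2 h (20 nM enzyme, 500 nM biotin-H3K9 peptide, 20 uM SAM) after a 15 min compound preincubation; product detected by AlphaScreen beads and anti-H3K9me1 antibody.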
Sfp inh: Sfp phosphopantetheinyl transferase inhibition. Q9F4F7. Potency, µM, inactives show largest response in the series, negative = inhibition, usual class: inhibitors. Biochemical Sfp PPTase activity, qHTS. AID 1490. 310,000 compounds, 3.5% hits;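 note: the enzyme is Sfp with the accession as filed and its product quenches rhodamine fluorescence; 0% = enzyme reaction without inhibitor and -100% = no enzyme wells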
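Compounds were incubated with enzyme (final 15 nM) for 15 min at room temperature before substrate addition started the reaction. Fluorescence at 525 nm excitation, 598 nm emission was recorded immediately and after 30 minutes.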
PLK1 PBD block: blocks phosphopeptide binding to human PLK1 polo-box domain; P53350; Plk1 PBD binding of FITC phosphopeptide, fluorescence polarization; Potency, µM, for inactives: max response, negative = inhibition, usual class: inhibitors; 360,000 compounds, 2.8% hits; AID 720504; note: series mostly up to about 57 µM; % is set by controls: 0 for no effect and ±100 for the full control effect; nearly all actives have a fitted effect of over 65% in size
BAZ2B inh: inhibitors of human BAZ2B bromodomain. Q9UIF8. Potency, µM (doses to about 114 µM), without a hit: top-dose activity change, negative = inhibition, usual class: inhibitors. 360,000 compounds, 4.4% hits. AID 504333. AlphaScreen BAZ2B-H3K14Ac peptide displacement; note: % is set by controls: 0 for no effect and ±100 for the full control effect; nearly all actives have a fitted effect of over 60% in size
Target sequence (Q9UIF8 whole entry, looked up): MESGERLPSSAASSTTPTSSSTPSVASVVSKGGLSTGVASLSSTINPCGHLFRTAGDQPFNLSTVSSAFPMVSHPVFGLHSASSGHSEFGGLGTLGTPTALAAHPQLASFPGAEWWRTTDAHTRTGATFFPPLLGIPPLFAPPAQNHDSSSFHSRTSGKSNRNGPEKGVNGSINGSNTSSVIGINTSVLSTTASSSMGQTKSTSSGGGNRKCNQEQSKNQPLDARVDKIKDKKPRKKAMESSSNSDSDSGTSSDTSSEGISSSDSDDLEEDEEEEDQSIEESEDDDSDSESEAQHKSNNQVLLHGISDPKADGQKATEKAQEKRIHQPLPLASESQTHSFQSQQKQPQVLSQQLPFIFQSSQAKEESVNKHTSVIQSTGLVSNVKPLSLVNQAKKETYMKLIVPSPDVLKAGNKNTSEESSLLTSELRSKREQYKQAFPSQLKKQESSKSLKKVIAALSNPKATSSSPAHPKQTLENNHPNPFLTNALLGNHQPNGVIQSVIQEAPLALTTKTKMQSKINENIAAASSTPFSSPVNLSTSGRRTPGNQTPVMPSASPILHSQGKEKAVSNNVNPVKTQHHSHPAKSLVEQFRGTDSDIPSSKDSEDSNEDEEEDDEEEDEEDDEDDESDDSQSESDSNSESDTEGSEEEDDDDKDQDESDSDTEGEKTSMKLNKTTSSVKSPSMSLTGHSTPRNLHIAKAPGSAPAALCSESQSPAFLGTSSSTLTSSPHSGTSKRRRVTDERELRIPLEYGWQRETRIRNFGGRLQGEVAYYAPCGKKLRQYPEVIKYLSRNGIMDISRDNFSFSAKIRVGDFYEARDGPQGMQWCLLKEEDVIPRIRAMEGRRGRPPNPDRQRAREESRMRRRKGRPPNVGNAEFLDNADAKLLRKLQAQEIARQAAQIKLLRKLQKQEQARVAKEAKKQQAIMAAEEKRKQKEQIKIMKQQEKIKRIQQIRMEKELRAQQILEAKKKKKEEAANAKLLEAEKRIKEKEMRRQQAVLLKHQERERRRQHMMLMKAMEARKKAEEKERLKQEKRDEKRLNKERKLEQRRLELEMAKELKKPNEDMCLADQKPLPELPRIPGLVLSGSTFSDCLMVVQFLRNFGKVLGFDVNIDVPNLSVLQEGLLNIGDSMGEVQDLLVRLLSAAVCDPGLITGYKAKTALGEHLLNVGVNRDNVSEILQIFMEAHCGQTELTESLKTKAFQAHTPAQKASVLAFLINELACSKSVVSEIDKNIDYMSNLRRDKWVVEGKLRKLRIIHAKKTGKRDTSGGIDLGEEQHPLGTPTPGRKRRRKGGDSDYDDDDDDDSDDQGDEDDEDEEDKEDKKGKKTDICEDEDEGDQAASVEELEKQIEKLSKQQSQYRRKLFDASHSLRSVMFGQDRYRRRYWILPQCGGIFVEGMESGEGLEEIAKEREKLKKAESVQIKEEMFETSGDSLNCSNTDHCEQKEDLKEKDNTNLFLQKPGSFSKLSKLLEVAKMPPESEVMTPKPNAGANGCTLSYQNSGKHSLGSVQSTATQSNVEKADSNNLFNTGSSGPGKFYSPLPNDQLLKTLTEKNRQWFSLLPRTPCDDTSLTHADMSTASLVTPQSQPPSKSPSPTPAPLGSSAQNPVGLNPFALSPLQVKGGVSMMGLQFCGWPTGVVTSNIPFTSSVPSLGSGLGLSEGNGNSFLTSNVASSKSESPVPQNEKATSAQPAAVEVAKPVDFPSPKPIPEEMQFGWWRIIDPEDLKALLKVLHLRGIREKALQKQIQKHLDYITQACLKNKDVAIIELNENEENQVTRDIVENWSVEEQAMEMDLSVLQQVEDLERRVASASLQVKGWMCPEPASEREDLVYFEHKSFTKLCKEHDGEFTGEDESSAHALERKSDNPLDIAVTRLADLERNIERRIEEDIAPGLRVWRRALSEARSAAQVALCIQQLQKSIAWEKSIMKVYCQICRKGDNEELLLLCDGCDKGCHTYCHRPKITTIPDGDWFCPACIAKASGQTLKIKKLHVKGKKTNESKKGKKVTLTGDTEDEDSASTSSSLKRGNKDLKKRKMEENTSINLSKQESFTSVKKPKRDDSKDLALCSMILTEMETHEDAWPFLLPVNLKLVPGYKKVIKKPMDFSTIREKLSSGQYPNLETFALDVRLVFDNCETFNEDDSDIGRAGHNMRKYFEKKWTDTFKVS
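AlphaScreen displacement: compounds (up to 110uM) incubated 30 min at room temperature with a preformed 50 nM BAZ2B/50 nM biotinylated H3K14Ac peptide complex in PBS pH 7.4 with Tween-20. Donor and acceptor beads at 10 ug/mL final added, 20 min light-protected before reading.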
JMJD2A Tudor: inhibitors of human JMJD2A Tudor domain; O75164; AlphaScreen JMJD2A-Tudor / H3K4me3 peptide binding; Potency, µM (highest dose often 114 µM), inactives show at the highest dose activity change, negative = inhibition, hits mostly inhibitors; 390,000 compounds, 4.4% hits; AID 504339; note: % is set by controls: 0 for no effect and ±100 for the full control effect; nearly all actives have a fitted effect of over 50% in size
HP1b binding inh: inhibitors of HP1-beta chromodomain binding to methylated histone tails; P83916; AlphaScreen HP1-beta / biotin-H3K9me3 peptide binding; Potency, µM (highest dose often 114 µM), for inactives: at the highest dose activity change, negative = inhibition, usual class: inhibitors; 390,000 compounds, 0.56% hits; note: nearly all actives have a fitted effect of over 70% in size
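AlphaScreen: HP1-beta (50 nM) preformed 30 min with biotin-H3(1-18)K9me3 peptide (50 nM) in PBS pH 7.4, 0.01% Tween-20. Compound added for 30 min at RT, then streptavidin donor/nickel chelate acceptor beads (10 ug/mL) for 30 min.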
Active calls of the source: *; u = inconclusive; x = no result shown; [ ] = remark or other dose. Hits are enriched below; roughly 12% of the tested compounds scored in any of these assays. Calls come from the whole dose curve; as a rule, active = well fitted curve in the direction sought with a large enough effect; inconclusive = small, poorly fitted or top-dose-only effect, or another doubt; inactive = no such curve, though single readings can be large; an effect the other way counts as inactive or inconclusive. Potency is the fitted concentration of half-maximal effect.

SMILES	G9a inh	Sfp inh	PLK1 PBD block	BAZ2B inh	JMJD2A Tudor	HP1b binding inh
CC(NC(=O)c1ccco1)C1COc2ccccc2O1 (configuration not stated)	25µM*	5%	-21%	50µM*	56µM*	-6%
Cc1ccc2oc(C(=O)N3CCC(O)(c4ccccc4)CC3)c(C)c2c1	x	-2%	-5%	u	-18%	18%
Cc1ccc(Nc2c(-c3ccc(N4CCOCC4)cc3)nc3c(C)cccn23)cc1	u	x	x	3%	u	10%
COc1ccc(C#Cc2ccc3c(=O)c4ccccc4n(C)c3c2)cc1	u	1%	-9%	47%[57.1 µM]	19%	94%
O=C1c2cccnc2C(=O)N1Cc1ccc(S(=O)(=O)NCc2ccco2)s1	3%	6%	-10%	79µM*	-35%	33%
CCN(CC)c1ccc(/C=N/N2CCN(c3ccccc3OC)CC2)cc1	8.9µM*	-22%	-2%	32µM*	32µM*	14µM*
COc1ccc(/C=N/NC(=O)c2cc(O)c(O)c(O)c2)cc1Cn1cc([N+](=O)[O-])cn1	14µM*	-121%	u	10µM*	10µM*	u
CC1CCCC(NC(=S)NC(=O)c2ccco2)C1C (configuration not stated)	x	x	-2%	x	-27%	26%
CCc1nnc(N/N=C/c2c(C)[nH]c3ccccc23)n1N	18µM*	8.9µM*	-9%	45µM*	-31%	24%
COc1ccc(CN2CCSCC2)c(OC)c1C	10µM*	-5%	7%	79µM*	4µM*	u
COc1ccc(NS(=O)(=O)c2ccc(N3CCCC3)c(NC(=S)Nc3cccc(C)c3C)c2)cc1	1.3µM*	13µM*	3.8µM*	u	56µM*	u
O=C(NNS(=O)(=O)c1ccc(F)cc1)c1ccccc1	x	15%	-11%	3%	14µM*	6%
OCc1ccccc1OCCCN1CCC(Cc2ccccc2)CC1	35µM*	3%	1%	u	22µM*	u
O=C(Oc1ccccc1Cl)c1ccc2c(=O)n3c(nc2c1)CCC3	u	x	-7%	-3%	-18%	20%
Cc1ccc(C)c(NC(=O)c2ccccc2O)c1	17%[59 µM]	3%	3.4µM*	4%	u	-12%
O=C(Nc1ccc(S(=O)(=O)Nc2nccs2)cc1)c1nn(-c2ccc(F)cc2)ccc1=O	u	5%	u	25µM*	56µM*	-15%
O=C(CCl)Nc1cc(-c2ccccc2)nn1-c1ccccc1	u	-10%	-17%	7%	-26%	72%
COc1cccc(C(C)(O)c2nc(-c3ccc(OC)nc3)cs2)c1 (configuration not stated)	x	x	-6%	x	x	x
Cc1ccc2c(c1)c(N1CCCC1=O)c(C(=O)Nc1ccc(F)cc1F)n2C	5%[59 µM]	x	x	1%	1%	30%
COC(=O)c1cc(CN2CCN(c3ccccc3C)CC2)ccc1O	7.1µM*	-11%	-7%	56µM*	2µM*	u
CC[C@H](C)/C=C/C1=CC2=C(Cl)C(=O)[C@@]3(C)OC(=O)C(C(=O)[C@H](C)[C@@H](C)O)=C3C2=CO1	x	x	6µM*	x	56µM*	u
O=C(NCCN1CCOCC1)NC1(C(F)(F)F)Oc2ccc(Cl)cc2O1 (configuration not stated)	10µM*	-34%	-21%	2%	40µM*	34%
N=C1c2ccccc2CN1c1ccc(N2CCOCC2)c(S(=O)(=O)Nc2ccc(Cl)cc2)c1	x	10µM*	x	u	x	x
Cc1ccc(OCC(=O)N/N=C/c2cccnc2)cc1	17%[0.501 µM]	6%	-3%	-7%	-16%	29%
Cc1nc2ccccc2n1CCC(=O)O	-74%	8%	1%	-30%	13%	42%
SMILES	G9a inh	Sfp inh	PLK1 PBD block	BAZ2B inh	JMJD2A Tudor	HP1b binding inh
C=CCN=Cc1sc2ccc(OCC)cc2c1O	45µM*	u	x	-11%	x	x
CCC1CCCCN1CCCNC(=O)CC1Oc2ccc(C)cc2NC1=O (configuration not stated)	32µM*	-7%	-21%	2%	-10%	57%
C=CCc1cccc2cc(NC(C)=O)c(=O)oc12	20%[59 µM]	13%	27µM*	9%	1%[11.4 µM]	-16%
O=C(COc1cccc(F)c1)NNC(=O)Cc1ccc(Br)cc1	3%[2.33 µM]	x	-2%	-11%	-15%	39%
O=C(Nc1ccc(F)cc1)C(=O)c1c(O)[nH]c2ccc([N+](=O)[O-])cc12	32µM*	u	u	u	u	-17%
Cc1ccc2[nH]c(=O)c(CN(c3cccc(C)c3C)S(=O)(=O)c3ccccc3)cc2c1	44%	14%	-3%	-16%	-18%	26%
CCn1c2ccccc2c2cc(NC(=O)c3cc(OC)cc(OC)c3)ccc21	15%	30%	-11%	-10%	-21%	19%
Cc1nonc1OCCCNc1ccc([N+](=O)[O-])cc1Cl	1.3µM*	7%	-8%	-26%	-26%[57.1 µM]	29%
O=C(NCCc1ccccc1)c1ccc(Cn2c(SCc3ccccc3)nc3cccnc32)cc1	-15%[59 µM]	x	x	-4%	-11%	32%
COc1ccc(CC(=O)NNC(=S)Nc2ccccc2)cc1Cl	50µM*	15%	-10%	u	-22%	10%
CCc1sc(C(=O)NCc2ccco2)cc1Br	56µM*	-5%	-11%	u	-21%	26%
CCn1nnnc1SCC(=O)c1ccc2c(c1)OCCO2	26%	4%	-2%	-6%	11%	30%
C#CCSc1nnnn1-c1ccc(OCC)cc1	50µM*	-4%	-1%	-1%	3%	58%
Cc1ccc(S(=O)(=O)c2nc(-c3ccccc3F)oc2NCc2ccccc2)cc1	u	x	x	u	-17%	5%
CC1=CC(C)C(=O)N(CCN2CCOCC2)C(C)=C1 (configuration not stated)	x	x	2%	x	x	x
CN(C)CCN1C(=O)C(O)=C(C(=O)c2cc3ccccc3o2)C1c1ccccn1 (configuration not stated)	u	-3%	x	12%	x	x
CCSc1n[nH]c2nc3c(c(=O)n12)C1(CCCC1)Cc1ccccc1-3	21%[0.501 µM]	9%	21µM*	-6%	0%	31%
O=C(COc1ccc(F)cc1)Nc1cc(S(=O)(=O)N2CCCCC2)ccc1N1CCCCC1	2µM*	x	5%	u	u	-5%
Cc1cccn2c(=O)c3cc(C#N)c(=O)n(-c4nnc(SCc5ccc(Cl)cc5)s4)c3nc12	29%[59 µM]	x	x	8%	-5%	42%
CCCc1nnn(S(=O)(=O)c2ccc([N+](=O)[O-])cc2)c1CCC	x	x	-5%	x	-1%	24%
Fc1ccccc1Cn1c2[n+](c3ccc(C(F)(F)F)cc31)CCCCC2	u	u	-2%	x	u	33%
CCOC(=O)/C(C#N)=C/c1cccn1-c1ccc(Cl)cc1	x	-19%	0%	0%	4%	21%
